Several values for one entry are separate records, joined by “and”; a condition that tells them apart may be missing. Identical values can stand only once. Records with an inconclusive call do not appear. Activity calls are given as the source filed them. The calls were made as follows: active = hit-call score of the fitted dose curve at least 0.9, where 1 is the maximum; inconclusive = response in the unintended direction; inactive = score below 0.9.
The compounds below were run against Estrogen receptor (Homo sapiens) + Estrogen receptor beta (Homo sapiens) (UniProt P03372+Q92731) (assay: OT_ER_ERaERb_0480: Odyssey Thera (OT) 8-hour HEK293T Protein-Complementation Assay for Estrogen Receptor-alpha/-beta Heterodimer (AID 2283352)).
Sequence of Estrogen receptor (Homo sapiens) + Estrogen receptor beta (Homo sapiens) (P03372 whole entry, looked up, the tested form may be a part): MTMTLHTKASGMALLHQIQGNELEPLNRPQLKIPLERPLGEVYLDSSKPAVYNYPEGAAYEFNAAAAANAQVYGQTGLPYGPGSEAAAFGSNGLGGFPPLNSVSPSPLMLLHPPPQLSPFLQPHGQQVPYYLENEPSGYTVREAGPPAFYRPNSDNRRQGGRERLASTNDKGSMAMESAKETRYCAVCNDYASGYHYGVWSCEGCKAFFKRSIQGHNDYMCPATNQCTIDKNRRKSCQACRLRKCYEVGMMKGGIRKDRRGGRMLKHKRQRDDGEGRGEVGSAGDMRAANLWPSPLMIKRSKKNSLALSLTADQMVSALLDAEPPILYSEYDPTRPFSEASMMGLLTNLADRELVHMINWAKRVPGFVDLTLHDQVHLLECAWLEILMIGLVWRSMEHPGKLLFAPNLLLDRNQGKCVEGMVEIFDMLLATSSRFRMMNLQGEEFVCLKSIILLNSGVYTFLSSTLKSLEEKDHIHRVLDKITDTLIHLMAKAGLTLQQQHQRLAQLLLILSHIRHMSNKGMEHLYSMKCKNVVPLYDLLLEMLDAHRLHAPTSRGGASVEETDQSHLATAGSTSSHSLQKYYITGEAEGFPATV
Sequence of Estrogen receptor (Homo sapiens) + Estrogen receptor beta (Homo sapiens) (Q92731 whole entry, looked up, the tested form may be a part): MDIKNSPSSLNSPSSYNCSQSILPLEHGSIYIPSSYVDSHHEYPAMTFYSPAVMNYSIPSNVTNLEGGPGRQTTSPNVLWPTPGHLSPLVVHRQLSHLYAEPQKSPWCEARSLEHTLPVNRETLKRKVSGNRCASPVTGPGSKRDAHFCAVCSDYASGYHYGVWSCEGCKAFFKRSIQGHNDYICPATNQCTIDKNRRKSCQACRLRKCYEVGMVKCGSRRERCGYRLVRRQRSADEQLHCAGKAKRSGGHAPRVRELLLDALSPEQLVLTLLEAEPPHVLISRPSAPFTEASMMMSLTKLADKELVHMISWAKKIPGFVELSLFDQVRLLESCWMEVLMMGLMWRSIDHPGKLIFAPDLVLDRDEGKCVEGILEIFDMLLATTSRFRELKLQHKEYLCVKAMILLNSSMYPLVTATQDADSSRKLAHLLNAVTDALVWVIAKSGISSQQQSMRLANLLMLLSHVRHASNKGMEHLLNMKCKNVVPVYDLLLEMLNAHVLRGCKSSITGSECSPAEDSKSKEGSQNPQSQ
Summary of the method: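 Fluorescence intensity readout from a protein-fragment complementation reporter in HEK293T; ER-alpha/ER-beta LBD heterodimer. Dosing 8 h. Gain-of-signal fit relative to DMSO negative control; laser scanning cytometry of whole-well cell population.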
With `CCC(C)c1cc([N+](=O)[O-])cc([N+](=O)[O-])c1O` (centres undefined) the outcome was “inactive”.
`CCCCCCCCCc1ccc(O)cc1` was tested, and the AC50 was 17.6 µM (active) and 14.6 µM (active) and 19.5 µM (active).
With `Cc1cc(O)ccc1Cl` the AC50 was 50 µM (active).
`Cc1ccc(O)c(C)c1` was tested, and the outcome was “inactive”.
In the case of `CN(C)CCO`, the outcome is reported as “inactive”.
For `OCC(O)CO`, the outcome was “inactive”.
With `CC#Cc1cc(C)nc(Nc2ccccc2)n1` the outcome was “inactive”.
`NS(=O)(=O)C(F)(F)C(F)(F)C(F)(F)C(F)(F)C(F)(F)C(F)(F)C(F)(F)C(F)(F)F` was tested, and the AC50 was 72.1 µM (active).
In the case of `O=C(O)C(F)(F)C(F)(F)C(F)(F)C(F)(F)C(F)(F)C(F)(F)C(F)(F)C(F)(F)F`, the outcome is reported as “inactive”.
`C[C@]12CCC(=O)C=C1CC[C@@H]1[C@@H]2CC[C@]2(C)C(=O)CC[C@@H]12` was tested, and the outcome was “inactive”.
`CCCN(CCC)N=O` was tested, and the outcome was “inactive”.
`C1CC2OC2CC1C1CO1` (centres undefined) was tested, and the outcome was “inactive”.
`O=C(O)C(F)(F)C(F)(F)C(F)(F)C(F)(F)C(F)(F)F` was tested, and the outcome was “inactive”.
With `O=C(N[C@H]1CN2CCC1CC2)c1cc2ccoc2cn1` the outcome was “inactive”.
In the case of `O=C(NC(=O)c1c(F)cccc1F)Nc1cc(Cl)c(OC(F)(F)C(F)F)c(Cl)c1`, the outcome is reported as “inactive”.
With `CC(C)(O)C(=O)Nc1ccc([N+](=O)[O-])c(C(F)(F)F)c1` the outcome was “inactive”.
With `ClC1=C(Cl)[C@]2(Cl)[C@@H]3[C@@H](Cl)[C@H]4O[C@H]4[C@@H]3C1(Cl)C2(Cl)Cl` the outcome was “inactive”.
For `C=CC(=O)NCNC(=O)C=C`, the outcome was “inactive”.
`CCOC(=O)C(O)(c1ccc(Cl)cc1)c1ccc(Cl)cc1` was tested, and the outcome was “inactive”.
In the case of `Oc1ccc(Cl)cc1Cl`, the AC50 is reported as 66.5 µM (active).
With `N#Cc1ccc(N(CC(N)=O)CC(F)(F)F)cc1C(F)(F)F` the outcome was “inactive”.
In the case of `CC(C)(c1ccccc1)c1ccc(O)cc1`, the AC50 is reported as 2.01 µM (active) and 11.9 µM (active).
In the case of `COc1ccc(O)c(C(C)(C)C)c1`, the AC50 is reported as 50 µM (active).
With `CCCCCCCCOC(=O)c1ccccc1C(=O)OCCCCCCCC` the outcome was “inactive”.
In the case of `Clc1ccc(Cl)cc1`, the outcome is reported as “inactive”.
In the case of `c1ccc(-c2ccccc2)cc1`, the outcome is reported as “inactive”.
`CCC(=O)O[C@H]1CC[C@H]2[C@@H]3CCC4=CC(=O)CC[C@]4(C)[C@H]3CC[C@]12C` was tested, and the outcome was “inactive”.
With `CC(C)C(=O)OCC(C)(C)C(OC(=O)C(C)C)C(C)C` (centres undefined) the outcome was “inactive”.
For `Nc1ccc(-c2ccc(N)cc2)cc1`, the outcome was “inactive”.

From PubChem BioAssay (EPA / NIEHS)
